Screen size: about 300,000 compounds; about 1,500 (0.5%) were called active. This is one part of a sample in which actives are shown more often than they occur.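 The calls were made as follows: active = inhibition above the mean of all tested compounds plus 3 SD, set per screening campaign (cut at about 17% in these data); inactive = the rest.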
What follows are compounds tested on cathepsin L1 (Fasciola hepatica) (assay: CTSL1 protease inhibition, fluke enzyme – biochemical, QFRET, fluorogenic peptide substrate, counter-screen for PFM18AAP inhibitor project, primary screen (AID 1906;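 also: 0% = plate median of test compound wells and 100% = 1 µM Z-Phe-Ala-diazomethylketone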)). Conditions: recombinant F. hepatica cathepsin L1, Z-Leu-Arg-MCA fluorescence; at 5.96 µM; active compounds read high.
With `Cc1cc(C)cc(OCc2nnc(SCC(=O)Nc3ccccc3)o2)c1` the inhibition was 2.58% (inactive).
`O=C(O)CSCC(=O)Nc1ccc(C(F)(F)F)cc1` was tested, and the inhibition was -1.45% (inactive).
With `Cc1ccc(NC(=S)N(Cc2ccco2)C(C)c2cccs2)cc1` (centres undefined) the inhibition was 22.4% (active).
In the case of `Cc1cc([N+](=O)[O-])c(NC2CCCCC2)c([N+](=O)[O-])c1`, the inhibition is reported as 5.19% (inactive).
For `O=C(/C=C/c1ccc([N+](=O)[O-])o1)NNC(=O)c1ccc(F)cc1`, the inhibition was 17.7% (active).
`CCOc1cc(N2CCOCC2)c(OCC)cc1NC(=O)COc1cccc2cccnc12` was tested, and the inhibition was -0.24% (inactive).
`COCc1cc(C)nc(SCC(=O)Nc2cccc(C)c2)c1C#N` was tested, and the inhibition was -0.64% (inactive).
`COC(=O)c1scc(S(=O)(=O)C(C)(C)C)c1-n1cccc1` was tested, and the inhibition was -3.59% (inactive).
For `CN(c1ccccc1)S(=O)(=O)c1ccc2[nH]c(=O)[nH]c2c1`, the inhibition was -6.38% (inactive).
In the case of `O=C(Nc1nnc(CCc2ccccc2)s1)C1CCCO1` (centres undefined), the inhibition is reported as 18% (active).
In the case of `COc1ccc(Cl)cc1NC(=O)c1cccc(N2C(=O)C3CC=CCC3C2=O)c1` (centres undefined), the inhibition is reported as 0.1% (inactive).
For `CCOc1ccc2nc(/N=C/c3nc(-c4ccccc4)oc3O)sc2c1`, the inhibition was 5.43% (inactive).
`O=C(OCN1C(=O)c2ccccc2C1=O)/C(=C\c1ccco1)NC(=O)c1ccccc1` was tested, and the inhibition was 83.3% (active).
With `COC(=O)[C@H](C)NC(=O)Nc1ccc(OC(F)(F)F)cc1` the inhibition was -1.87% (inactive).
`CN(C)C(CNC(=O)CCCOc1ccccc1)c1ccco1` (centres undefined) was tested, and the inhibition was -6.17% (inactive).
In the case of `O=C(O)c1ccc2c(c1)C(=O)N(NC(=O)c1ccc(O)cc1)C2=O`, the inhibition is reported as -4.02% (inactive).
In the case of `CCn1c(SCC(=O)NC2=NCCS2)nnc1C(C)NC(=O)c1ccccc1F` (centres undefined), the inhibition is reported as -7.21% (inactive).
`COc1ccc(CNC(=O)CCN2C(=O)c3ccccc3C2=O)cc1` was tested, and the inhibition was -1.89% (inactive).
For `O=C(COC(=O)c1cc(S(=O)(=O)N2CCCCC2)ccc1Cl)NCc1ccco1`, the inhibition was -8.1% (inactive).
With `O=C(Cc1c(Cl)cccc1Cl)NC1CC1` the inhibition was 4.27% (inactive).
`Cc1cc(C(=O)OC(C)C(=O)NC2CCCCC2C)c(C)o1` (centres undefined) was tested, and the inhibition was 1.05% (inactive).
With `COc1ccc(F)cc1S(=O)(=O)NCC(c1ccc2c(c1)OCO2)N1CCN(C)CC1` (centres undefined) the inhibition was 4.62% (inactive).
With `Cc1cccc(-n2c(C)cc(/C=N/NC(N)=S)c2C)c1` the inhibition was 35.5% (active).
In the case of `COC(C[C@@H]1O[C@@H]1C(=O)[C@H](C)OCc1ccccc1)OC`, the inhibition is reported as 28.4% (active).
In the case of `COc1ccc(-n2nc(C(=O)NCC(=O)N3CCN(c4ccccc4OC)CC3)c3ccccc3c2=O)c(OC)c1`, the inhibition is reported as 0.09% (inactive).
For `CCOC(=O)C(C)n1cnc2scc(-c3ccc(C)c(C)c3)c2c1=O` (centres undefined), the inhibition was 3.75% (inactive).
With `O=C(c1ccccc1)N1CCC(CC2CC(c3ccc(Cl)cc3)=NO2)(C(=O)NCC2CCCCC2)CC1` (centres undefined) the inhibition was -0.13% (inactive).
With `Cc1ccc(NC(=O)Nc2cccnc2)cc1` the inhibition was -1.42% (inactive).
`Cc1cc(C)cc(NC(=O)COc2coc(CN3CCN(c4ccccc4)CC3)cc2=O)c1` was tested, and the inhibition was -0.61% (inactive).
With `CCOC(=O)NN1C(=O)c2ccccc2NC1c1cccc(O)c1` (centres undefined) the inhibition was 7.1% (inactive).
`CC1CN/C(=C\C(=O)c2ccc(Br)cc2)C(=O)N1` (centres undefined) was tested, and the inhibition was 0.61% (inactive).
`O=C(Nc1cccnc1Oc1ncnc2cc(Cl)ccc12)c1ccc(F)cc1` was tested, and the inhibition was 19.2% (active).
`CC(N=Cc1nc(-c2ccccc2)oc1O)c1ccccc1` (centres undefined) was tested, and the inhibition was 1.73% (inactive).
With `CCc1c(C)nc(SCC(=O)NC2CCCC2)[nH]c1=O` the inhibition was 0.66% (inactive).
For `Cc1ccccc1OCC(=O)Nc1nnc(S(=O)(=O)N2CCCC2)s1`, the inhibition was 3.28% (inactive).
With `C#CCOCCOCCOCCNc1nc(N2CCN(C(=O)C([C@@H](C)CC)n3cc(C(N)COC(=O)C(F)(F)F)nn3)CC2)nc(N2CCN(C(=O)[C@H](Cc3ccc(O)cc3)n3cc(C(N)[C@H](C)CC)nn3)CC2)n1` (some centres undefined) the inhibition was -2.06% (inactive).
With `CCOc1cc(N2CCOCC2)c(OCC)cc1NC(=O)COc1cccc(Cl)c1` the inhibition was 30.1% (active).
With `CC(OC(=O)CNC(=O)c1ccc(Cl)c([N+](=O)[O-])c1)C(=O)NCc1ccco1` (centres undefined) the inhibition was -10.4% (inactive).
For `O=C(CN1CCN(S(=O)(=O)c2ccc(Cl)s2)CC1)NCc1ccc(Cl)cc1`, the inhibition was -3.91% (inactive).
For `COCCCN(C(=O)Cn1ncc2c(=O)oc3ccc(C)cc3c21)C(C)c1ccncc1` (centres undefined), the inhibition was 3.63% (inactive).
`O=C(Nc1nnc(SCc2c(Cl)cccc2Cl)s1)C1CCCO1` (centres undefined) was tested, and the inhibition was 4.51% (inactive).
With `Nc1c(Cl)cc(-c2csc(N3CCCC3c3nc4cc(Cl)c(Cl)cc4n3CCOCCO)n2)cc1Cl` (centres undefined) the inhibition was 1.62% (inactive).
For `C/C(=N\NC(N)=S)c1cccnc1`, the inhibition was 35.1% (active).
With `Cc1ccc(SCC(=O)Nc2nncs2)cc1` the inhibition was -3.07% (inactive).
In the case of `O=C1CSC(=S)N1c1ccc(O)cc1`, the inhibition is reported as 2.41% (inactive).
With `CC(N)C12CC3CC(CC(O)(C3)C1)C2` (centres undefined) the inhibition was -3.06% (inactive).
In the case of `COc1ccc(C=C(C#N)C#N)c(CSc2ccccn2)c1`, the inhibition is reported as -4.15% (inactive).
In the case of `Cc1ccc(C(C)C)c(OCCSc2nc3ccccc3n2CC(=O)O)c1`, the inhibition is reported as 2.31% (inactive).
`CC(Oc1ccc(F)cc1)C(=O)Nc1ccccc1C(=O)NC1CC1` (centres undefined) was tested, and the inhibition was -1.06% (inactive).
`CC(=O)N1C(=O)/C(=C2\SC(=S)N(NC(=O)c3ccc(O)cc3)C2=O)c2ccccc21` was tested, and the inhibition was 20.6% (active).
`COc1ccccc1Oc1ccc(N/C=C2/CCCC2=O)cc1` was tested, and the inhibition was 6.01% (inactive).
With `O=C(O)CC1(CC(=O)Nc2cccc(C(F)(F)F)c2)CCCC1` the inhibition was -5.07% (inactive).
In the case of `Cc1cc(C)c(NC(=O)CN2CCOCCOCCOCCOCC2)c(C)c1`, the inhibition is reported as 2.85% (inactive).
For `CN(C)c1nc(NN)nc(Nc2ccc(F)cc2)n1`, the inhibition was 11% (inactive).
`CCSc1nsc(NC(=O)Nc2cccc(C(C)=O)c2)n1` was tested, and the inhibition was 18.9% (active).
With `CCn1cc(C(=O)N2CCN(C3CCCCC3)CC2)c2cc(OC)c(OC)cc2c1=O` the inhibition was 20.3% (active).
`COC(=O)C1=C(NC(=O)C(C)(C)C)CCS1` was tested, and the inhibition was -1.55% (inactive).
In the case of `COc1ccccc1C(=O)NC(CCSC)C(=O)NNC(=O)c1ccccc1C` (centres undefined), the inhibition is reported as 7.41% (inactive).
`CCOc1cc(N2CCOCC2)c(OCC)cc1NC(=O)c1ccc(C)s1` was tested, and the inhibition was -0.83% (inactive).
With `CCOC(=O)Cc1ncccc1C(=O)Nc1ccc(OC(F)(F)F)cc1` the inhibition was 2.95% (inactive).
For `COc1ccc(NC(=O)COC(=O)CNC(=O)C2CCCCC2)cc1`, the inhibition was 32.3% (active).
With `COc1ccc(CCNC(=O)Cc2ccc(C)cc2)cc1OC` the inhibition was 2.87% (inactive).
With `O=C(COc1ccc(S(=O)(=O)N2CCCCC2)cc1)NCc1ccccn1` the inhibition was -1.94% (inactive).
`COc1ccc(CNC(=O)C(Cc2ccccc2)n2cccc2)cc1` (centres undefined) was tested, and the inhibition was 2.08% (inactive).
`O=C(NCc1ccco1)/C(=C/c1ccco1)NC(=O)c1ccccc1` was tested, and the inhibition was 8.99% (inactive).
In the case of `O=C(CSc1nc2ccccc2[nH]1)Nc1nc(-c2ccccc2)c(-c2ccccc2)o1`, the inhibition is reported as 17.5% (active).
In the case of `O=C1c2cccnc2C(=O)N1Cc1cccs1`, the inhibition is reported as 0.86% (inactive).
For `O=C(Cc1c(O)c2ccccc2[nH]c1=O)NCc1ccccc1`, the inhibition was 0.35% (inactive).
With `O=C(NNc1ccccn1)c1ccc(Cl)nc1` the inhibition was 1.75% (inactive).
`CCc1ccccc1NC(=O)CSc1nnc(-c2ccncc2)o1` was tested, and the inhibition was -3.59% (inactive).
With `COc1ccc(CCNC(=O)COC(=O)C2CCCCC2)cc1` the inhibition was -2.54% (inactive).
With `COc1ccc(S(=O)(=O)N2CCOC2CNC(=O)C(=O)NCc2ccncc2)cc1C` (centres undefined) the inhibition was -2.32% (inactive).
`COc1cc(OC)c(C2=NOC(C(=O)Nc3c(C)n(C)n(-c4ccccc4)c3=O)C2)cc1Cl` (centres undefined) was tested, and the inhibition was 4.46% (inactive).
`COc1ccc(CC(NC(C)=O)C(=O)N2CCN(C(=O)Nc3cccc(Cl)c3)CC2)cc1OC` (centres undefined) was tested, and the inhibition was -4.54% (inactive).
In the case of `CC(=O)Nc1ccc(S(=O)(=O)N(C)CC(=O)NCCC2=CCCCC2)cc1`, the inhibition is reported as -4.22% (inactive).
For `Cn1cccc1/C=C1\SC(=S)N(NC(=O)c2ccc(Cl)cc2)C1=O`, the inhibition was 1.38% (inactive).
In the case of `CCOc1cc(NC(=O)CCl)c(OCC)cc1NC(C)=O`, the inhibition is reported as 83.7% (active).
`O=c1[nH]c(N2CCOCC2)nc2ccccc12` was tested, and the inhibition was 0.18% (inactive).
With `NC(=O)C1CCN(C(=O)/C(=C/c2ccco2)NC(=O)c2ccccc2)CC1` the inhibition was 3.81% (inactive).
In the case of `COC(=O)C(C)N(C#N)c1nc(C)nc(C)n1` (centres undefined), the inhibition is reported as 1.79% (inactive).
In the case of `O=C(CN1CCN(S(=O)(=O)c2ccc(F)cc2)CC1)NC1CC1`, the inhibition is reported as 0.44% (inactive).
In the case of `CCCCC(CC)CNCc1cccn1CCN1CCOCC1` (centres undefined), the inhibition is reported as -3.94% (inactive).
For `CCOC(=O)C1=C(O)/C(=C/c2cc(C)n(-c3ccccc3)c2C)N=C1C`, the inhibition was -0.93% (inactive).
For `Cc1cc(=O)[nH]c(S)c1C#N`, the inhibition was 3.28% (inactive).
In the case of `Cc1cccc2sc(N(CCCN(C)C)C(=O)CCS(=O)(=O)c3ccccc3)nc12`, the inhibition is reported as 28.5% (active).
With `CC1CCC(C(C)C)C(=O)/C1=C\c1ccc(NC(=O)CCC(=O)O)cc1` (centres undefined) the inhibition was 2% (inactive).
With `C#CCOCCOCCOCCNc1nc(N2CCN(C(=O)C([C@@H](C)CC)n3cc(C(N)COC(=O)C(F)(F)F)nn3)CC2)nc(N2CCN(C(=O)[C@H](CCCCN)n3cc(C(N)CC(C)C)nn3)CC2)n1` (some centres undefined) the inhibition was 33.1% (active).
With `O=C(Nc1cccc2c1CCCC2)c1ccc(F)cc1` the inhibition was -0.12% (inactive).
`CC(OC(=O)CCC(=O)c1ccccc1)C(=O)Nc1ccc(F)cc1` (centres undefined) was tested, and the inhibition was -70.5% (inactive).
With `CCOCCCNc1c(CC)c(C)c(C#N)c2nc3ccccc3n12` the inhibition was 2.01% (inactive).
For `O=C1C(Cl)=C(N2CCOCC2)C(=O)N1c1ccccc1`, the inhibition was 42.9% (active).
With `Cn1nccc1NC(=O)Nc1ccc(OC(F)(F)F)cc1` the inhibition was 19.4% (active).
For `COc1ccc(C(C)NC(=O)C23CC4CC(CC(C4)C2)C3)cc1` (centres undefined), the inhibition was -3.76% (inactive).
With `COc1cccc(NC(=O)CN(C)CC(=O)Nc2ccc3c(c2)CCC3)c1` the inhibition was 0.04% (inactive).

— PubChem BioAssay AID1906 (The Scripps Research Institute Molecular Screening Center, 2009)
